High-throughput results from PubChem.
Sa helicase inh – S. aureus DNA helicase inhibition; actives 0.05% (n = 120,000); inhibition, % (no concentration beside the values); purified S. aureus helicase, fluorescence unwinding assay; in the data active means inhibition above about 25%, passing the limit was not always enough;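 further: 0% = mean of negative control wells and 100% = mean of positive control wells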
HCMV NEC inh – disrupts HCMV UL50-UL53 complex binding | HTRF UL50-UL53 interaction, normalized percent inhibition | inhibition, % (test concentration not listed) | actives 0.15% (n = 190,000); in the data active means inhibition above about 27%, passing the limit was not always enough
Sa growth inh – S. aureus growth inhibition; S. aureus RN4220 growth, OD600, 20 h, 42 °C; active compounds read low; actives 0.53% (n = 170,000); relative growth, % (concentration not given with the values);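 active means relative growth at most 50% at the other temperature and 20+ points below 30 °C, or under 10% at both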
Numbers without * were called inactive; . = no result given. The sample as a whole holds a higher share of hits than the screen did.

SMILES | Sa helicase inh | HCMV NEC inh | Sa growth inh
Cc1ccc2c(c1)C1CN(C)CCC1N2C(=O)Cc1cccs1 (centres undefined) | 17 | -24 | 132
Clc1ccc(C(Cn2ccnc2)OCc2csc3c(Cl)cccc23)c(Cl)c1 (centres undefined) | . | -32 | 0.9*
CCCCCCCCCCCCCCCCSP(=O)([O-])OCC[N+](C)(C)C | . | -19 | .
CN(C)CCN(C)C | -12 | 1 | 98
CCCCCCC(=O)O[C@H]1CC[C@H]2[C@@H]3CC(=O)C4=CC(=O)CC[C@]4(C)[C@H]3CC[C@]12C | . | -32 | .
OC(c1cccs1)(c1cccs1)C1CN2CCC1CC2 (centres undefined) | -16 | 15 | 103
CC(=O)Nc1ccc(-c2ccccc2)cc1 | . | -8 | 104
Cc1ccc(C=C(C#N)C#N)c(C)c1 | 4 | -5 | 67
Cc1nc2nc(-c3ccccc3)nn2c(C)c1CC(=O)N1CCN(C)CC1 | . | -18 | .
CN(C)[C@@H]1C(=O)C(C(N)=O)=C(O)[C@@]2(O)C(=O)C3=C(O)c4c(O)cccc4[C@@](C)(O)[C@H]3C[C@@H]12 | . | -71 | -0.1*
CN(C)C(=S)SSC(=S)N(C)C | . | -26 | -0.7*
CN(C)[C@@H]1C(=O)C(C(N)=O)=C(O)[C@@]2(O)C(=O)C3=C(O)c4c(O)ccc(Cl)c4[C@@](C)(O)C3C[C@@H]12 (some centres undefined) | . | -26 | .
CCOC(=O)CSCCOc1ccc(C=C2C(=O)NC(=O)NC2=O)cc1OC | . | 60* | .
Cc1cc(C#N)c(C)n1-c1ccc(Cl)cc1C(=O)c1ccccc1Cl | -17 | 1 | 87
CN1CCc2cc(O)cc3c2[C@H]1Cc1ccc(O)c(O)c1-3 | . | -38 | .
CCCCCCCCCCCCCCCC[N+](C)(C)C | . | -13 | -0.5*
Cc1cccc2cc(C=C(C#N)C#N)c(Cl)nc12 | 1 | -32 | 100
CCOC(=O)c1c(CSc2ccccc2)n(Cc2ccccc2)c2cc(Br)c(O)c(CN(C)C)c12 | . | -18 | .
COc1ccc(C=C2C(=O)NC(=O)NC2=O)cc1 | 1 | . | 82
Cc1ccc2c(c1)C1CN(C)CCC1N2Sc1ccc(Cl)cc1 (centres undefined) | -5 | 2 | -1.3*
COc1cc(C=C2C(=O)NC(=O)NC2=O)ccc1OS(=O)(=O)c1ccccc1 | . | 60* | .
Cn1c(=O)c2ncnnc2n(C)c1=O | 7 | 12 | 5.9*
CC(=O)O[C@]1(C)C(=O)OC/C2=C/CN(C)CCC(OC(=O)[C@@](O)(C(C)O)C[C@@H]1C)C2=O (some centres undefined) | -7 | -16 | 89
S=P12CN3CN(CN(C3)C1)C2 | 7 | -23 | 101
Clc1ccc(C(Cn2ccnc2)OCc2c(Cl)cccc2Cl)c(Cl)c1 (centres undefined) | . | -2 | .
SMILES | Sa helicase inh | HCMV NEC inh | Sa growth inh
CCCCCCc1cc(O)c2c(c1)OC(C)(C)C1=C2CCN(C)C1 | -2 | -30 | 103
CCOC(=O)COc1ccc(/C=C2\C(=O)NC(=S)N(c3ccc(OC)cc3)C2=O)cc1OC | . | -32 | .
Cc1ccc(-c2cn3c(n2)sc2cc(C(=O)N4CCC5(CC4)OCCO5)ccc23)cc1 | 7 | -20 | 102
CC(C)Nc1ccc(Nc2ccccc2)cc1 | 19 | -36 | 4.5*
C#C[C@@]1(O)C=C[C@H]2[C@@H]3CCC4=CC(=O)CC[C@@H]4[C@@H]3CC[C@@]21CC | . | 4 | .
CN1CCc2cc3c(c4c2C1Cc1ccccc1-4)OCO3 (centres undefined) | 24 | -9 | 0.1*
OC1(C#CCN2CCCC[C@H]2c2cccnc2)CCCCC1 | -10 | -6 | 72
CN1C(=O)[C@]23CC4=CC=C[C@H](O)[C@H]4N2C(=O)[C@@]1(CO)SS3 | . | 55* | .
Cc1ccc(C(O)(c2ccc(C)c(C)c2)C2CN3CCC2CC3)cc1C (centres undefined) | -4 | . | 23*
CC=C(C)C(=O)NC(c1ccccc1)C(O)C(=O)OC1C[C@@]2(O)C(OC(=O)c3ccccc3)[C@@H]3[C@]4(OC(C)=O)COC4CC(O)[C@@]3(C)C(=O)C(OC(C)=O)C(=C1C)C2(C)C (some centres undefined) | . | -10 | .
